# Rtt109 HAT inh: inhibitors of C. albicans Rtt109/Vps75 HAT, primary screen, biochemical, ThioGlo CoA-SH fluorescence, plate reader. purified Rtt109/Vps75, 4 h. inhibition, % at 34.9 µM. actives 0.16% (n = 330,000). AID 540336, 2011;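 active = inhibition of at least 50% in every replicate; inconclusive = best replicate reaches 50% inhibition but some replicates fall short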
# ERp5 block: inhibitors of ERp5-driven insulin aggregation, primary screen, biochemical, turbidity, absorbance 650 nm, single point. 90 min. inhibition, % at 9.99 µM. actives 0.05% (n = 350,000). Protein disulfide-isomerase A6 (Homo sapiens), Q15084;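 active = mean replicate inhibition above about 25%, with every replicate also reaching it, limit read from the data, passing the limit was not always enough; inconclusive = only one of those two criteria met; inactive = neither criterion met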
# Target sequence (Q15084 whole entry, looked up): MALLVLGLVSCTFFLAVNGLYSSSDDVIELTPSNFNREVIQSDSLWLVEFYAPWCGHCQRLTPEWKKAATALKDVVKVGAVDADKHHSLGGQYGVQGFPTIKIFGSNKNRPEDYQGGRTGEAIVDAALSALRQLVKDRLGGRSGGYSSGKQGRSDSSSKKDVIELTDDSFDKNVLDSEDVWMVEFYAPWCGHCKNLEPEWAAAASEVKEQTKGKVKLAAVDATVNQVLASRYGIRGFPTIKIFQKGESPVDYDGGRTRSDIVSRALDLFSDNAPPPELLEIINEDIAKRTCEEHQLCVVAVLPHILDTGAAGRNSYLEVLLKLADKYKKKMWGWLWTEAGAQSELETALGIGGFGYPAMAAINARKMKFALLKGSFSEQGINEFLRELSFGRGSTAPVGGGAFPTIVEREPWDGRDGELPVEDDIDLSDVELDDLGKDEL
# SIRT5 inh: SIRT5 desuccinylase inhibitors, primary screen, biochemical, fluorescence imaging, single point, set 5; actives 1.1% (n = 330,000); inhibition, % at 15 µM; AID 652115, 2013; NAD-dependent protein deacylase sirtuin-5, mitochondrial (Homo sapiens), Q9NXA8; Purified SirT5, succinyl-peptide AMC, trypsin-coupled fluorescence; in the data active = inhibition above about 15%; inconclusive = no clear call, values can overlap the other calls
# DENV2 CPE rescue: inhibitors of DENV2 cytopathic effect, primary screen, cell-based, plate reader, single concentration. DENV2-infected cells, cytopathic effect rescue. CPE inhibition, % at 9.99 µM. actives 1.7% (n = 350,000). AID 651640, 2012; in the data active = CPE inhibition above about 20%, passing the limit was not always enough; inconclusive = no clear call, values can overlap the other calls; tested in BHK-21 cells;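 note: 0% = median of neutral control wells and 100% = median of positive control wells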
# PDI inh: inhibitors of human PDI, primary screen, biochemical, turbidity, single point, plate reader; inhibition, % at 10 µM; actives 0.052% (n = 350,000); Protein disulfide-isomerase (Homo sapiens), P07237; PDI insulin aggregation turbidity, A650, 90 min;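 active = mean inhibition across replicates of 30% or more, whatever share of single replicates reach that level; inconclusive = mean inhibition below 30% while every single replicate reaches 30%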
# Numbers without * were called inactive; ? = inconclusive; . = no result given. Hits are enriched below; roughly 2.3% of the tested compounds scored in any of these assays.
SMILES,Rtt109 HAT inh,ERp5 block,SIRT5 inh,DENV2 CPE rescue,PDI inh
COCc1cn(CC[C@H]2CC[C@H](NC(=O)c3ccccc3)[C@H](CO)O2)nn1,.,3,4,?,.
NC[C@H](Cc1ccccc1)NCCCCC1CCCCC1,-3,5,.,35*,4
N#C[C@@H]1[C@H](c2ccccc2C2=CCCC2)[C@H](CO)N1C(=O)NC1CCCC1,.,-2,4,2,.
CC1CCCC(NC(=O)COC(=O)Cc2cn3ccsc3n2)C1C (stereo not given),5,7,15*,.,4
O=C(NC1CCCCC1)c1ccc(S(=O)(=O)c2ccccc2)cc1,0,4,40*,4,5
CNC[C@H]1OCCCC[C@@H](C)Oc2ccc(NS(=O)(=O)c3ccc(C)cc3)cc2C(=O)N([C@H](C)CO)C[C@H]1C,.,-4,-7,.,.
O=S(=O)(c1cccs1)N1CCCCN2[C@H](CO)[C@H](c3ccc(C4=CCCCC4)cc3)[C@H]2C1,.,-2,20*,15,.
CC1=NCCN1CCNC(=O)Nc1ccc(F)cc1,1,1,17*,-4,1
O=C(CC1CC1)N1CC2(C1)[C@H](c1ccccc1)[C@@H](CO)N2Cc1ccc(F)cc1,.,-3,1,3,.
C[C@@H]1CN([C@@H](C)CO)C(=O)c2cc(NC(=O)Nc3cccc4ccccc34)ccc2O[C@@H](C)CCCCO[C@H]1CN(C)C(=O)C1CCCCC1,.,-1,2,22*,.
COc1ccc(CN(C)C[C@@H]2OCCCC[C@H](C)Oc3ccc(NC(=O)NC(C)C)cc3C(=O)N([C@H](C)CO)C[C@H]2C)cc1,.,-2,-1,5,.
COc1ccc(NC(=O)Nc2ccc3c(c2)CC(=O)N([C@H](C)CO)C[C@H](C)[C@H](CN(C)S(=O)(=O)c2ccc(F)cc2)O3)cc1,.,-3,-7,8,.
Cc1nnsc1C(=O)NC1CCCc2c1cnn2-c1ccc(F)cc1F (stereo not given),-11,2,-4,7,-13
C[C@@H]1CN([C@H](C)CO)C(=O)c2cc(NC(=O)Nc3ccc4c(c3)OCO4)ccc2O[C@H]1CN(C)S(C)(=O)=O,.,0,1,0,.
C[C@H](CO)N1C[C@H](C)[C@H](CN(C)Cc2cccnc2)Oc2ncc(C#CC3(O)CCCC3)cc2C1=O,.,2,1,7,.
O=C1CN(C(=O)NCC(=O)N[C@H](C(=O)O)c2ccccc2)c2ccccc2N1,-7,11,18*,9,2
COC(=O)C1=C(C)N(Cc2cccc(C(F)(F)F)c2)C(=NCc2ccccc2C(F)(F)F)NC1c1ccccc1C(F)(F)F (stereo not given),.,5,2,-12,.
O=C(CC1CC1)N1CC(=O)N2[C@H](CO)[C@@H](c3ccc(C#Cc4ccc(F)cc4)cc3)[C@H]2C1,.,-2,-2,1,.
C=CCC1NS(=O)(=O)OC(COC)C1C (stereo not given),5,4,-1,46*,-13
CCCNC(=O)C[C@H]1C[C@@H]2c3cc(NC(=O)CC4CC4)ccc3O[C@@H]2[C@@H](CO)O1,.,62*,5,-5,.
C[C@H]1CN([C@@H](C)CO)C(=O)c2cc(NC(=O)CCCCCC(=O)Nc3ccccc3N)ccc2O[C@H]1CN(C)C(=O)Nc1ccccc1,.,-8,.,-3,.
C[C@@H]1CN([C@@H](C)CO)C(=O)c2cc(NC(=O)Cc3cn(C)c4ccccc34)ccc2O[C@H]1CN(C)Cc1ccc(Cl)c(Cl)c1,.,0,26*,-7,.
CC1=NCCN1S(=O)(=O)c1c(C(C)C)cc(C(C)C)cc1C(C)C,19,5,27*,.,-1
C[C@@H]1CN([C@@H](C)CO)C(=O)c2cc(NC(=O)CCC(F)(F)F)ccc2O[C@@H](C)CCCCO[C@H]1CN(C)C(=O)C1CCCCC1,.,-6,0,-6,.
O=C(c1ccc(F)cc1)N1CCCCN2[C@H](CO)[C@@H](c3ccc(-c4ccc(F)cc4)cc3)[C@H]2C1,.,-6,3,-5,.
SMILES,Rtt109 HAT inh,ERp5 block,SIRT5 inh,DENV2 CPE rescue,PDI inh
Cc1cccc(S(=O)(=O)N2CCCCN3[C@H](CO)[C@H](c4ccc(-c5ccncc5)cc4)[C@@H]3C2)c1,.,-1,12,33*,.
Cc1ccccc1-c1ccc(CN2C(C)C(=O)N(Cc3cn(Cc4ccco4)nn3)CCS2(=O)=O)cc1 (stereo not given),.,3,0,12,.
COC(=O)[C@@]12CCCN1[C@H](c1ccc(SC3CCCCC3)cc1)[C@H]1C(=O)N(C)C(=O)[C@H]12,-7,3,.,28*,-24
C[C@H]1CN([C@@H](C)CO)C(=O)c2cccc(NC(=O)c3nc4ccccc4s3)c2O[C@@H]1CN(C)Cc1ccc(C(F)(F)F)cc1,.,-1,21*,-1,.
CNC[C@@H]1OCCCC[C@@H](C)Oc2ccc(NS(=O)(=O)c3c(C)noc3C)cc2C(=O)N([C@@H](C)CO)C[C@H]1C,.,.,.,29*,.
CC1OC(CCc2cccc(Cl)c2)Cc2[nH]c(=S)[nH]c(=O)c21 (stereo not given),.,-2,.,40*,.
CO[C@H]1CN(C)C(=O)c2cc(NS(=O)(=O)c3ccccc3)ccc2OC[C@@H](C)N(C)C[C@H]1C,.,-3,-5,5,.
N#C[C@@H]1[C@@H](c2ccccc2C2=CCCCC2)[C@@H](CO)N1S(=O)(=O)c1ccccc1,.,1,.,21*,.
COc1ccc(S(=O)(=O)Nc2ccc3c(c2)C(=O)N([C@@H](C)CO)C[C@H](C)[C@@H](CN(C)C(=O)Nc2c(C)noc2C)OCCCC[C@H](C)O3)cc1,.,2,4,14,.
C[C@@H]1CN([C@@H](C)CO)C(=O)c2cc(C3=CCCCC3)cnc2O[C@@H]1CN(C)Cc1ccncc1,.,1,2,-9,.
COc1cccc(-c2cnc3c(c2)C(=O)N([C@H](C)CO)C[C@@H](C)[C@H](CN(C)Cc2ccccc2)O3)c1,.,8,1,27*,.
C[C@@H]1CN([C@@H](C)CO)C(=O)Cc2cc(NC(=O)Nc3ccc(F)cc3)ccc2O[C@H]1CN(C)CC1CCCCC1,.,1,6,-3,.
C[C@H](CO)N1C[C@H](C)[C@@H](CN(C)CC2CCCCC2)Oc2ccc(NS(=O)(=O)c3ccc(F)cc3)cc2CC1=O,.,1,16*,0,.
O=c1n(-c2ccccc2)c(=O)n2n1CC(COc1ccccc1)=C1[C@@H](CCc3ccccc3)OB(O)C[C@@H]12,.,3,5,-2,.
O=C(C[C@@H]1CC[C@@H]2[C@H](COC[C@@H](O)CN2C(=O)Nc2ccccc2)O1)NCc1ccccc1F,.,-1,-7,-3,.
O=C(C[C@@H]1C[C@H]2c3cc(NC(=O)Nc4ccccc4)ccc3O[C@H]2[C@H](CO)O1)NC1CCCC1,.,-5,0,3,.
CCC(=O)N1CC[C@H]2[C@H](CO)Nc3ccc(C#Cc4ccc(OC)cc4)cc3[C@H]21,.,1,4,56*,.

# Assay outcomes as filed in PubChem.
